Results on 15 molecules are retold here after PubChem BioAssay (NCI).

Some test systems named below: NCI-H226 lung; HOP-62 NSCLC; NCI-H460 lung; HOP-92 NSCLC; NCI-H522 lung; A549/ATCC NSCLC; 786-0 renal; COLO 205 colon; NCI-H322M lung.
Holding throughout (assay): NCI-60 one-dose screen, 48 h (100 = growth as untreated, 0 = no growth, -100 = all killed)
Holding throughout (settings): 10 µM unless noted

Compounds without any hit were thinned out: in the full panel of roughly 83,000, 20% have a hit.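 48-hour exposure, single concentration, 96-well plates; percent growth endpoint where 0 means no net growth. Active: below 10.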 A number with no mark means an inactive call. Calls of active or inactive are those of the source.

Consider `COC(=O)c1n[nH]c2ccc3nc(-c4cn[nH]c4C(F)(F)F)c4c(c3c12)CCCC4`, for which the growth in the test with NCI-H226 lung is 51.6%; in the test with HOP-62 NSCLC it was 46.9%; in the test on NCI-H460 lung, 29.3%; in the test with HOP-92 NSCLC, 30.9%; in the test with NCI-H522 lung it was 23.6%; in the test with A549/ATCC NSCLC, 39%. The results for the growth with 786-0 renal and with COLO 205 colon were 35.5% and 3.9% (active), respectively.
Regarding `CN(C)CCCC1(c2ccc(F)cc2)OCc2cc(-c3cccc4[nH]ccc34)ccc21` (stereo not given), the growth in the test on NCI-H226 lung is 65.7%; in the test on NCI-H322M lung, 61.5%; in the test on HOP-62 NSCLC it was 16.2%; in the test on NCI-H460 lung, -23.3% (active); with HOP-92 NSCLC it was 30.6%; in the test with NCI-H522 lung, 28%. Further, the figures for the growth in the test with A549/ATCC NSCLC, with 786-0 renal and in the test on COLO 205 colon were 28.3%, 37% and -64.2% (active), respectively.
Consider `CCO/C=N/C1=C(C#N)C(c2ccc(OC)cc2)c2sc3c(F)cccc3c2O1` (stereo not given), for which the growth in the test on NCI-H226 lung was 63%; in the test on NCI-H322M lung, 51.5%; with HOP-62 NSCLC, 49.5%; in the test with NCI-H460 lung, 12.7%; with HOP-92 NSCLC, 62.6%; in the test with NCI-H522 lung, 0.128% (active). Also, the growth in the test on A549/ATCC NSCLC was 43.3%; in the test with 786-0 renal it was 33.3%; in the test with COLO 205 colon, 39.2%.
Turning to `O=C1c2cccnc2C(=O)c2c1c(C(=O)NCCn1ccnc1)c1ccccn21`, the growth is 51.5% in the test on NCI-H226 lung; 22.3% in the test on NCI-H322M lung; 14% in the test with HOP-62 NSCLC; -41.3% (active) in the test on NCI-H460 lung; 56.3% with HOP-92 NSCLC; -9.62% (active) with NCI-H522 lung. In addition, the growth is 1.78% (active) with A549/ATCC NSCLC, 49% in the test on 786-0 renal and -27.6% (active) with COLO 205 colon.
As to `N#CC1CCc2c(c(-c3cn[nH]c3C(F)(F)F)nc3c(F)cc4[nH]ncc4c23)C1` (stereo not given), the growth is 48.8% with NCI-H226 lung; 30.8% in the test on NCI-H322M lung; 34.8% with HOP-62 NSCLC; 38.9% in the test on NCI-H460 lung; 36.5% with HOP-92 NSCLC; -14.6% (active) in the test on NCI-H522 lung. The growth with A549/ATCC NSCLC was 75%; in the test with 786-0 renal, 36.8%; with COLO 205 colon it was 7.05% (active).
In the case of `Cc1ccc(/C=N/Nc2nc(Nc3ccccc3)nc(-n3nc(C)cc3C)n2)cc1`, the growth is 46.9% in the test on NCI-H226 lung; 27% in the test with NCI-H322M lung; 73.3% with HOP-62 NSCLC; 60.7% in the test on HOP-92 NSCLC; 15.7% in the test with NCI-H522 lung; 26.2% with A549/ATCC NSCLC. The growth in the test with 786-0 renal was 44.4%; in the test on COLO 205 colon it was 30.6%.
For the molecule `COc1ccc(C/C(C)=C(/c2ccc(OCCN3CCCCC3)cc2)c2ccc(OC(=O)NCc3ccccc3)cc2)cc1`, the growth in the test with NCI-H226 lung was -70% (active); in the test on HOP-62 NSCLC, -89.2% (active); with NCI-H460 lung, -90% (active); in the test on HOP-92 NSCLC, -92.7% (active); with NCI-H522 lung it was -80.9% (active); in the test with A549/ATCC NSCLC it was -93.4% (active). The growth is -91.6% (active) with 786-0 renal and -90.4% (active) with COLO 205 colon.
On to `Clc1ccc(Nc2nnc(COc3ccccc3)c3ccccc23)cc1`, for which the growth with NCI-H226 lung was 1.78% (active); in the test with NCI-H322M lung, 21.2%; in the test on HOP-62 NSCLC, 13.1%; with HOP-92 NSCLC, -28% (active); with NCI-H522 lung, -17.4% (active); in the test on A549/ATCC NSCLC it was 4.64% (active). The growth in the test on 786-0 renal was 5.25% (active); with COLO 205 colon, -5.75% (active).
Turning to `O=C(/C=C/c1cccs1)c1ccc(Cl)nc1`, the growth is 107% with NCI-H226 lung; 99.3% in the test with NCI-H322M lung; 94.9% in the test with HOP-62 NSCLC; 106% in the test on NCI-H460 lung; 105% with HOP-92 NSCLC; 82% with NCI-H522 lung. Also, the figures for the growth in the test with A549/ATCC NSCLC, with 786-0 renal and with COLO 205 colon were 98.6%, 93.7% and 108%, respectively.
For the molecule `CCCCCCCCCCCCCCCC(N)c1ccccc1` (stereo not given), the growth was 87.6% with NCI-H226 lung; 92.9% in the test on NCI-H322M lung; -33.9% (active) in the test with HOP-62 NSCLC; -66.8% (active) with NCI-H460 lung; 31.4% in the test with HOP-92 NSCLC; 63.5% in the test on NCI-H522 lung. For the same molecule, the growth is 31.9% in the test with A549/ATCC NSCLC, 1.55% (active) in the test on 786-0 renal and -57.8% (active) in the test on COLO 205 colon.
`Cc1cnc(C(=O)NNc2nc3sc4c(c3c(=O)n2C)C(C)CCC4)cn1` (stereo not given): the growth in the test with NCI-H226 lung is -1.53% (active); with NCI-H322M lung, 9.91% (active); in the test with HOP-62 NSCLC it was -39.1% (active); in the test on NCI-H460 lung it was 4.18% (active); in the test with HOP-92 NSCLC it was -9.03% (active); in the test on NCI-H522 lung it was -9.87% (active). Moreover, the results for the growth with A549/ATCC NSCLC and with 786-0 renal were -5.22% (active) and 0.305% (active), respectively.
With `O=C(CSc1nc2sc3c(c2c(=O)n1-c1ccccc1)CCCCC3)N/N=C/c1ccc(F)cc1`, the growth was 86.9% with NCI-H226 lung; 67.5% in the test on NCI-H322M lung; 19.9% in the test on HOP-62 NSCLC; 1.12% (active) in the test on NCI-H460 lung; 82.6% in the test on HOP-92 NSCLC; 44.3% in the test on NCI-H522 lung. Also, the growth was 9.73% (active) in the test with A549/ATCC NSCLC, 64.1% with 786-0 renal and 33% in the test on COLO 205 colon.
With `N#C/C(=C/c1ccc([N+](=O)[O-])cc1)n1nnc2cc(F)c(F)cc21`, the growth with NCI-H226 lung was 102%; in the test on NCI-H322M lung, 98.4%; in the test on HOP-62 NSCLC it was 96.6%; in the test on NCI-H460 lung, 33.1%; with HOP-92 NSCLC it was 99.6%; with NCI-H522 lung, 62.6%. Also, the growth with A549/ATCC NSCLC is 87.6%; in the test on 786-0 renal, 42.1%; with COLO 205 colon it was 77.4%.
On to `CCSc1nc(NC)c2cc(-c3ccc(C(F)(F)F)cc3)ccc2n1`, for which the growth in the test on NCI-H226 lung is 93.3%; in the test on NCI-H322M lung, 97.8%; in the test on HOP-62 NSCLC, 101%; in the test with NCI-H460 lung, 103%; with HOP-92 NSCLC, 97.6%; in the test on NCI-H522 lung, 93.7%. The values for the growth in the test with A549/ATCC NSCLC, in the test with 786-0 renal and with COLO 205 colon were 100%, 102% and 107%, respectively.
In the case of `CN(C)CCCn1c2c(c3ncccc3c1=O)C(=O)c1ccccc1-2`, the growth in the test with NCI-H226 lung is 54.1%; in the test on NCI-H322M lung, 44.1%; with HOP-62 NSCLC it was 51.9%; in the test with NCI-H460 lung, 11.6%; with HOP-92 NSCLC, 70.9%; in the test on NCI-H522 lung, 34.4%. Further, the results for the growth in the test on A549/ATCC NSCLC, in the test with 786-0 renal and with COLO 205 colon were 42%, 52.2% and 20.4%, respectively.
